Assay [1] concerns Vero E6 infected with SARS-CoV-2. Nature of the assay: morphology score (similarity to uninfected cells); higher = more like uninfected cells. Particulars: 24 h.
Assay [2] shares this test system. As to the kind of experiment: SARS-CoV-2 infection rate relative to infected DMSO; higher = more infection, active = 60 or less. Particulars: 24 h.

`O=C(NCc1ccc(F)cc1)N1CCN2C(=O)OC(c3ccccc3)(c3ccccc3)[C@@H]2C1` (racemic) (10 µM) returned a morphology score in assay [1] of 0.069. In assay [2], the SARS-CoV-2 infection rate is 97% (inactive).
In assay [1], `CC[N+](C)(CC)CCOC(=O)C1c2ccccc2Oc2ccccc21` [methantheline] (10 µM) registered a morphology score of 0.0949. Further, the SARS-CoV-2 infection rate in assay [2] is 106% (inactive).
The like results for `O=C1c2ccccc2C(=O)C1c1ccccc1` [phenindione] (10 µM) were, in that order, -0.000221 and 106% (inactive).
In the same order, the values of `OC[C@H]1NC[C@@H](O)[C@@H](O)[C@@H]1O` [1-deoxymannojirimycin] (10 µM) are -0.0915 and 102% (inactive).
In the same order, the values of `c1ccc([C@@H]2C[C@H]2NC2CCNCC2)cc1` (10 µM) are -0.09 and 114% (inactive).
As for `c1ccc2c(Oc3nc(Nc4ccc(N5CCOCC5)cc4)c4ncn(C5CCCCC5)c4n3)cccc2c1` [purmorphamine] (10 µM), in assay [1], the morphology score was -0.227. Besides, the SARS-CoV-2 infection rate in assay [2] was 113% (inactive).

The record behind these values is the supplement of paper PMC13380429.
